Consider 25 compounds from PubChem BioAssay AID1259415 (National Center for Advancing Translational Sciences (NCATS), 2018).

About 18,000 (4.4%) of roughly 410,000 compounds were called active. Inconclusive results (about 7%) are left out. Rule as the data show it: active = activity change below about -60%; inconclusive = no clear call, values can overlap the other calls; inactive = above about -39%. This excerpt belongs to a sample that is enriched for actives.
% is scaled to controls: 0 for no effect and ±100 for the full control effect.

A short description of this experiment: qHTS Assay for inhibitors of the human cytomegalovirus (HCMV). As to conditions: HFF cells, HCMV-luciferase reporter, 72 h; at 57.5 µM; hits give low values. The procedure, abridged:
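Inhibition of viral replication was scored as loss of reporter luminescence in HFFs infected with HCMV-luciferase (MOI 1 PFU/cell) for 72 h; compounds tested at 2 doses, normalized to buffer and Salinomycin controls.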
A general note: In qHTS, concentration-response curves come from the screen itself.
Consider `COc1ccc(-c2nc(CS(=O)(=O)CC(=O)NCc3cccc(Br)c3)c(C)o2)cc1`, for which the activity change, negative = inhibition was 5.73% (inactive).
As for `Cn1cc(-c2ccccc2)cc(C#N)c1=O`, the figure is -1.91% (inactive).
The figure for `CC1CCCCC1NC(=O)COC(=O)Cc1ccc(Cl)cc1` (stereo not given) is 26.8% (inactive); for `CCOc1ccc(N2C(=O)CC(N(CCc3ccc(OC)c(OC)c3)C(=S)Nc3ccccc3)C2=O)cc1` (stereo not given) it is -67.5% (active); for `CCS(=O)(=O)c1ncc(N(Cc2ccc(F)cc2)Cc2ccco2)c(C(=O)Nc2cc(C)ccc2C)n1` it is -29.7% (inactive).
As for `CC(=O)c1c(C)oc2ccc(NS(=O)(=O)c3ccccc3)cc12`, the figure is -24.7% (inactive); as for `COc1ccc2c(c1)CC[C@@H]1[C@@H]2CC[C@]2(C)C(=O)CC[C@@H]12`, -18.8% (inactive).
With `Cc1[nH]c2ccccc2c1C(=O)COC(=O)c1c(-c2ccccc2)noc1C`, the activity change, negative = inhibition was -67.3% (active).
Regarding `COc1ccccc1C1C(C(=O)N2CCCCC2)=C(C)Nc2nc3ccccc3n21` (stereo not given), the activity change, negative = inhibition was 1.21% (inactive).
As for `CCS(=O)(=O)n1nc(-c2ccccc2)nc1SCc1ccccc1`, the figure is 138% (inactive).
The figure for `O=C(COC(=O)CCc1c[nH]c2ccccc12)Nc1cccc(Cl)c1` is -16% (inactive).
The figure for `COc1ccc(NC(=S)NCC2CCN(c3ccc(OC)cc3)C2)cc1` (stereo not given) is -63.2% (active); for `CC(C)c1ccc(NC(=O)c2cc(S(=O)(=O)N3CCc4ccccc4C3)ccc2F)cc1` it is 3.74% (inactive).
As for `CC(=O)c1cc(-c2ccccc2)[nH]c1N1CCCC1`, the activity change, negative = inhibition is 30.4% (inactive).
As for `COc1ccc(Cl)cc1NC(=O)Cn1c(=O)c2ccccc2n2nncc12`, the figure is 11.9% (inactive).
In the case of `O=S(=O)(Nc1ccc2nc(-c3cccc(Cl)c3)oc2c1)c1ccccc1`, the activity change, negative = inhibition was -36.4% (inactive).
As for `Cc1ccc2nc(-c3ccc(O)cc3)c(Nc3ccc4c(c3)OCO4)n2c1`, the figure is 27.1% (inactive).
As for `C/C(N)=C(/C#N)C(=O)COC(=O)CNS(=O)(=O)c1ccc(C)cc1`, the figure is -80.1% (active).
The figure for `Cc1ccc(N2CC(C(=O)Nc3ccc(N(C)C)cc3)CC2=O)cc1Cl` (stereo not given) is 1.89% (inactive).
`COc1ccccc1-c1ccnc2[nH]n(-c3ccccc3)c(=O)c12`: the activity change, negative = inhibition was -8.55% (inactive).
The figure for `Cc1ccc(N2CCN(C(=O)CCc3c(C)nc4c(c3C)c(=O)n(C)c(=O)n4C)CC2)c(C)c1` is -5.59% (inactive); for `COc1ccc(C)cc1S(=O)(=O)Nc1cc2c3c(c1)CCC(=O)N3CCC2` it is 0.474% (inactive).
The figure for `CCC(=C/c1sc2ccc3ccccc3c2[n+]1C)/C=C1\Sc2ccc3ccccc3c2N1C` is -100% (active); for `Cc1ccc2cccc([N+](=O)[O-])c2n1` it is 19.3% (inactive); for `CC(C)(C)c1ccc(C(=O)N2CCC(c3nc(-c4ccc(S(=O)(=O)N5CCCC5)cc4)no3)CC2)cc1` it is -35.7% (inactive).
